The values that follow come from ChEMBL document CHEMBL1157539, “Thousands of chemical starting points for antimalarial lead identification” (Nature, 2010).

The structures appear in SMILES notation.

Holding throughout (assay type): functional
In assay [1] the test system is Plasmodium falciparum. Description: GSK_TCMDC: Inhibition of Plasmodium falciparum 3D7 in whole red blood cells, using parasite LDH activity as an index of growth. Test compounds present at 2uM.
In assay [2] the test system is Plasmodium falciparum. Put plainly: GSK_TCMDC: Inhibition of Plasmodium falciparum Dd2 in whole red blood cells, using parasite LDH activity as an index of growth. Test compounds present at 2uM.
The test system of another assay is HepG2. Put plainly: GSK_TCMDC: Percent inhibition of human HepG2 cell line. Test compounds present at 10uM.

For `COc1cc(C(F)(F)F)nc2c(CNCCCNc3cc(=O)c4ccccc4[nH]3)scc12.Cl`, the Inhibition (commonly the relative decrease from the control value, in per cent) in the assay on Plasmodium falciparum [1] is reported as 92%; in the assay on Plasmodium falciparum [2], 16%; in the assay on HepG2, 0%.

Regarding `CC1CCCCN1S(=O)(=O)c1ccc(NC(=O)c2cc(-c3ccccc3O)n[nH]2)cc1` (stereo not drawn), the Inhibition with Plasmodium falciparum [1] amounted to 90%; in the assay on Plasmodium falciparum [2], 96%; in the assay on HepG2, 26%.

`COc1cc2nc(NCCCN3CCCCC3)nc(NCc3ccccc3)c2cc1OC`: the Inhibition with Plasmodium falciparum [1] is 100%; with Plasmodium falciparum [2] it was 3%; in the assay on HepG2 it was 12%.

On to `Cc1cc(N(C)CCN(C)C)nc(Nc2ccc(Cl)cc2)n1`, for which the values for the Inhibition in the assay on Plasmodium falciparum [1], in the assay with Plasmodium falciparum [2] and with HepG2 were 92%, 14% and 0%, respectively.

Take `CC(C)CCNC(=O)C1Cc2c([nH]c3ccc(Br)cc23)C2(CCN(Cc3ccccc3)CC2)N1` (stereo not drawn): the Inhibition was 96% in the assay on Plasmodium falciparum [1], 68% in the assay with Plasmodium falciparum [2] and 100% with HepG2.

For `CN1CCC(N2CCN(CCOc3cc(NC(=O)/C=C/c4ccccc4Cl)ccc3Br)CC2)CC1.O=C(O)C(=O)O`, the Inhibition in the assay on Plasmodium falciparum [1] is 100%; in the assay on Plasmodium falciparum [2], 99%; with HepG2, 36%.

On to `CN(C)CCC1CCCc2ccc(NC(=O)Nc3cccc(Cl)c3Cl)cc21.Cl` (stereo not drawn), for which the Inhibition in the assay on Plasmodium falciparum [1] turned out to be 93%; in the assay on Plasmodium falciparum [2] it was 11%; in the assay on HepG2, 44%.

Take `CC(C)(CNC(=O)C1CCN(Cc2ccc(Cl)cc2)CC1)c1nc(-c2ccc(Cl)c(O)c2)c(-c2ccncc2)[nH]1.Cl`: the Inhibition in the assay on Plasmodium falciparum [1] amounted to 100%; in the assay on Plasmodium falciparum [2] it was 83%; in the assay on HepG2, 36%.

On to `COc1ccc(O)c(C(=O)c2cc(C(=O)NC3CCCCC3)c(=O)n(C3CCCCC3)c2)c1`, for which the Inhibition is 99% in the assay on Plasmodium falciparum [1], 62% in the assay on Plasmodium falciparum [2] and 8% with HepG2.

On to `CCCCCN1CCCC(NS(=O)(=O)c2ccc(C(=O)Nc3cccc(C(F)(F)F)c3)cc2)C1.O=C(O)C(F)(F)F` (stereo not drawn), for which the figures for the Inhibition in the assay on Plasmodium falciparum [1], with Plasmodium falciparum [2] and with HepG2 were 97%, 3% and 30%, respectively.

As for `CCC1CN2CCc3cc(OC)c(OC)cc3C2CC1CC1NCCc2cc(OC)c(OC)cc21.Cl` (stereo not drawn), the Inhibition in the assay on Plasmodium falciparum [1] is 100%; in the assay with Plasmodium falciparum [2], 98%; with HepG2, 42%.

Consider `CC(=O)c1c(Cc2cccc(C(F)(F)F)c2)c[nH]c1C`, for which the Inhibition amounted to 94% in the assay on Plasmodium falciparum [1], 92% with Plasmodium falciparum [2] and 6% in the assay on HepG2.

`FC(F)(F)c1cccc(Nc2nc(-n3ccnc3)nc(-n3ccnc3)n2)c1`: the Inhibition in the assay with Plasmodium falciparum [1] was determined as 97%; in the assay with Plasmodium falciparum [2], 9%; in the assay with HepG2, 5%.

As for `O=C(/C=C/c1ccc(Cl)cc1)NCCCCCN1CCC(C(=O)Nc2ccc(Cl)c(Cl)c2)CC1`, the Inhibition in the assay on Plasmodium falciparum [1] is 100%; in the assay on Plasmodium falciparum [2], 0%; with HepG2, 47%.

With `COc1cc2ccccc2c(OC)c1CNCCCCCCNCc1c(OC)cc2ccccc2c1OC.CS(=O)(=O)O`, the Inhibition with Plasmodium falciparum [1] turned out to be 93%; in the assay with Plasmodium falciparum [2], 91%; in the assay with HepG2, 100%.

Regarding `CN(c1ccc2c(c1)nc(Nc1ccc(Cl)cc1)n2C)c1ccnc(Nc2ccc(CS(C)(=O)=O)cc2)n1.Cl`, the Inhibition amounted to 97% with Plasmodium falciparum [1], 52% with Plasmodium falciparum [2] and 91% in the assay on HepG2.

As to `O=C(c1ccc(Cl)cc1)C1CCCN(C2CCN(CCc3ccccc3)CC2)C1` (stereo not drawn), the Inhibition in the assay with Plasmodium falciparum [1] stood at 96%; with Plasmodium falciparum [2], 51%; in the assay with HepG2, 37%.

With `Cc1[nH]c(C)c(-c2ccc(-c3ccc(Cl)cc3)nc2)c(=O)c1Br`, the figures for the Inhibition in the assay with Plasmodium falciparum [1], with Plasmodium falciparum [2] and in the assay on HepG2 were 97%, 96% and 21%, respectively.

For `Oc1cc(Nc2ccnc3cc(-c4ccc(CN5CCCCC5)o4)c(Cl)cc23)c(Cl)cc1F`, the Inhibition with Plasmodium falciparum [1] turned out to be 100%; with Plasmodium falciparum [2] it was 64%; in the assay with HepG2 it was 0%.

Turning to `CCCNC(=O)c1ccc(N2CCC(c3ccccc3C)CC2)nc1.O=C(O)C(F)(F)F`, the Inhibition in the assay with Plasmodium falciparum [1] is given as 86%; in the assay on Plasmodium falciparum [2], 80%; in the assay with HepG2, 6%.

`CN1CCN(CCc2ccc(N/C=C3\C(=O)Nc4ccc5ncccc5c43)cc2)CC1.Cl`: the Inhibition stood at 100% with Plasmodium falciparum [1], 98% in the assay on Plasmodium falciparum [2] and 51% in the assay with HepG2.

With `CCn1c(-c2nonc2N)nc2c(-c3cccc(NC(=O)Nc4ccc(C#N)cc4)c3)ncc(OCCCN)c21.O=C(O)C(F)(F)F`, the Inhibition stood at 85% with Plasmodium falciparum [1], 80% in the assay with Plasmodium falciparum [2] and 1% in the assay on HepG2.

With `COc1ccc(NC(=O)c2cc(NC(=O)C3(N)CC3)c(=O)n(Cc3ccc(C(N)=O)cc3)c2)cc1.O=C(O)C(F)(F)F`, the Inhibition with Plasmodium falciparum [1] was determined as 95%; with Plasmodium falciparum [2], 72%; in the assay with HepG2 it was 21%.

`CCNC[C@H]1CCCN1CCOc1ccc(-n2cnc3cc(-c4ccc(Cl)cc4)sc3c2=O)cc1OC.O=C(O)C(F)(F)F`: the Inhibition in the assay with Plasmodium falciparum [1] came out at 97%; with Plasmodium falciparum [2] it was 39%; in the assay on HepG2 it was 53%.

For `CC(CCc1ccccc1)NCC(O)c1ccc2c(c1)S(=O)(=O)c1ccccc1N2` (stereo not drawn), the Inhibition was found to be 95% in the assay on Plasmodium falciparum [1], 4% in the assay with Plasmodium falciparum [2] and 17% in the assay with HepG2.

For the compound `O=C(Nc1ccc(Cl)cc1C(=O)Nc1ccncc1)c1ccc(Cl)cc1Cl`, the Inhibition in the assay with Plasmodium falciparum [1] is 99%; with Plasmodium falciparum [2] it was 75%; in the assay on HepG2, 8%.

In the case of `Nc1cccc(CNCc2ccc(-c3cccc(-c4nc5ccccc5[nH]4)c3)cc2)c1.O=C(O)C(F)(F)F`, the Inhibition came out at 100% in the assay with Plasmodium falciparum [1], 78% in the assay with Plasmodium falciparum [2] and 12% in the assay with HepG2.

As to `CNCCNCc1cccc(-c2ccc(-c3nc4ccccc4[nH]3)s2)c1.O=C(O)C(F)(F)F`, the figures for the Inhibition in the assay with Plasmodium falciparum [1], in the assay with Plasmodium falciparum [2] and with HepG2 were 99%, 9% and 8%, respectively.

Consider `COc1cc(CNc2ncc(-c3ccsc3)c(-c3nccs3)n2)cc(OC)c1`, for which the Inhibition in the assay on Plasmodium falciparum [1] came to 86%; in the assay on Plasmodium falciparum [2] it was 82%; in the assay with HepG2, 3%.

As for `CN1CCN(Cc2ccc(-c3ccc4ncnc(Nc5ccc(OCc6ccccc6)cc5)c4c3)o2)CC1`, the Inhibition came out at 97% in the assay with Plasmodium falciparum [1], 90% with Plasmodium falciparum [2] and 9% in the assay on HepG2.

On to `CC(C)Oc1ccccc1-c1csc(C(=O)NCC2CCN(Cc3ccc(C(C)(C)C)cc3)C2)c1.O=C(O)C(F)(F)F` (stereo not drawn), for which the Inhibition in the assay with Plasmodium falciparum [1] is recorded as 90%; in the assay with Plasmodium falciparum [2], 45%; in the assay with HepG2, 59%.
